In publication PMC5540273 (PLoS ONE, 2017):

Legend:
Details in all cases: concentration: 1 μM, replicates: in singlicate; n = 1
[1] = system: CSK
[2] = system: CSNK1A1L
[3] = system: CSNK1A1
[4] = system: CSNK1D
[5] = system: CSNK1E
[6] = system: CSNK1G1
[7] = system: CSNK1G2
[8] = system: CSNK1G3
[9] = system: CSNK2A1
[10] = system: CSNK2A2
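Also: KINOMEscan kinase panel screen.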

Compound	%Inh [1] [%]	%Inh [2] [%]	%Inh [3] [%]	%Inh [4] [%]	%Inh [5] [%]	%Inh [6] [%]	%Inh [7] [%]	%Inh [8] [%]	%Inh [9] [%]	%Inh [10] [%]
CNc1nc(-c2ccc3c(N)n[nH]c3c2)cc(N2C[C@@H](C(=O)NC3CCCCC3)OC[C@H]2C)n1 [GSK2375584]	1	16	66	41	38	2	4	26	1	8
CCn1c(-c2c(N)noc2C)nc2cnccc21 [SB-737856]	0	18	0	13	11	8	0	9	0	0
Fc1ccc(-c2nc[nH]c2-c2ccncc2)cc1 [SB-217360]	6	24	93.3	91.9	97.7	5	0	5	0	0
COC(=O)c1cccc(NC(=O)NC2CCN(c3ccnc(Nc4ccc(OC)cc4)n3)C2)c1 (centres unmarked) [GSK1379746]	0	0	0	21	35	0	0	26	0	0
Cc1cccc2c(-c3ccncn3)c(-c3ccc(F)cc3)nn12 [GW515532]	0	0	50	81	100	14	0	99.9	1	0
Cc1ccc(NC(=O)c2ccc(Cl)cc2)cc1-c1ccc(C(=O)Nc2ccncc2)cc1 [GSK1398467]	0	14	0	18	11	8	9	22	0	0
Nc1ncnc2occ(-c3ccc4c(c3)CCN4C(=O)Cc3cc(F)ccc3F)c12 [GSK2645446]	0	1	1	0	30	4	0	38	0	11
O=C(Nc1n[nH]c2nc(-c3ccco3)c(Br)cc12)C1CCN(Cc2ccccc2)C1.O=C(O)[C@H](O)[C@@H](O)C(=O)O (centres unmarked) [SB-742034]	11	8	21	28	0	4	32	0	22	37
CSc1ccc(-c2nc3n(c2-c2ccncc2)CCC3)cc1 [SKF-105561]	0	5	5	6	7	0	0	1	8	0
O=c1cc(N2CCOCC2)nc2n(Cc3ccccc3F)ccn12 [GSK2297428]	0	0	28	25	33	9	0	28	0	0
COC(=O)C(NC(=O)NC1CCN(c2ccnc(Nc3ccc(F)cc3)n2)C1)c1ccccc1 (centres unmarked) [GSK1379712]	0	3	0	92	19	5	1	25	3	0
Nc1cccc(-c2ccc3c(N)n[nH]c3c2)n1 [GSK2192730]	15	0	77	0	39	4	0	19	27	42
Fc1ccc(-c2nn3cccc(F)c3c2-c2ccncc2)cc1 [GW475620]	0	30	69	94	96.2	16	2	24	11	9
Cn1cnc2c(N)ncnc21 [SKF-97623]	0	22	1	0	8	0	70	0	0	0
Cc1ccccc1Cn1ccn2c(=O)cc(N3CCOCC3)nc12 [GSK2269905]	0	0	0	4	28	0	0	22	0	0
CNC(=O)c1ccc(C)c(-n2c(C)cc(OCc3ccc(F)cc3F)c(Br)c2=O)c1	0	0	4	0	6	0	0	25	0	0
CCCCc1nn2ncccc2c1-c1ccnc(NC2CC2)n1 [GW684374]	2	0	18	90.1	92.4	0	0	25	0	5
